D2 PAM-1: HTS Assay for Positive Allosteric Modulators of the Human D2 Dopamine Receptor: Primary Screen for Potentiators | hit rate 0.34% among 340,000 | HEK293 T-REx D2, calcium flux, EC20 dopamine potentiation | potentiation, % at 10 µM;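 active = potentiation over 3 SD above the plate norm, cut at about 30% in these data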
Target sequence (P14416 whole entry, looked up): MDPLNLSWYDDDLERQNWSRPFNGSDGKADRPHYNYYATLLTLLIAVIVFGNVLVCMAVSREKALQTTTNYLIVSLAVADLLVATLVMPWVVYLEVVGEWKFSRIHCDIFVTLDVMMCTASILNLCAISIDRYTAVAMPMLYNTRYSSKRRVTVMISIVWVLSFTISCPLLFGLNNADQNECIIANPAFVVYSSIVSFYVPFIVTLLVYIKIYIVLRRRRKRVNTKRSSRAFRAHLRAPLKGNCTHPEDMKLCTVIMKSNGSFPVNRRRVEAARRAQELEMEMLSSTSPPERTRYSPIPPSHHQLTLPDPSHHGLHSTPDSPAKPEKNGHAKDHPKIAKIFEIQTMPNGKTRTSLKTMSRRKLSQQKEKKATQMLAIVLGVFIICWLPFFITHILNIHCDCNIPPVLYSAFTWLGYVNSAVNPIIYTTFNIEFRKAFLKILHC
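Tetracycline-induced Hek293 Trex D2 cells, force-coupled to calcium, loaded with no-wash calcium dye. Compound added with 180 s kinetic read for agonism, then EC20 dopamine and a further 180 s read for potentiation.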
D2 PAM-2: Beta-Arrestin HTS for Positive Allosteric Modulators of the Human D2 Dopamine Receptor: Potentiators | AID 624464, 2012 | hit rate 0.23% among 360,000 | potentiation, % (concentration not given with the values) | D(2) dopamine receptor (Homo sapiens), P14416 | DiscoveRx D2 beta-arrestin cells, luminescence, 90 min; 100% = 57 uM dopamine signal; in the data active = potentiation above about 50%; inconclusive = mostly about 30% to 49%
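D2 cells co-treated with compound plus 50 nM dopamine (EC20) for 90 min at 37 deg C to detect potentiation. Beta-arrestin recruitment was read as enzyme-fragment luminescence after 1 h at ambient temperature. Full response was set by 57 uM dopamine.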
D2 ag-1: Beta-Arrestin HTS for Positive Allosteric Modulators of the Human D2 Dopamine Receptor: Agonists; D(2) dopamine receptor (Homo sapiens), P14416; DiscoveRx PathHunter D2 beta-arrestin, luminescence, 90 min; 100% = 57 uM dopamine signal; activation, % (test concentration not listed); hit rate 0.084% among 360,000; AID 624465, 2012; in the data active = activation above about 40%; inconclusive = between about 15% and that limit
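DiscoveRx PathHunter D2 beta-arrestin cells (2,100/well) attached overnight, then compound-stimulated 90 min at 37 C in HBSS/10 mM HEPES/0.1% Tween-20 buffer; beta-galactosidase complementation read by luminescence after 1 h at ambient temperature. Dopamine 57 uM final (EC100) as control.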
D2 antag: HTS Assay for Allosteric Antagonists of the Human D2 Dopamine Receptor: Primary Screen for Antagonists; D(2) dopamine receptor (Homo sapiens), P14416; HEK293 TREx D2 cells, calcium flux, dopamine EC80; inhibition, % at 10 µM; hit rate 2% among 340,000; AID 485344, 2010; in the data active = inhibition above about 30%; inactive = below that, where a call was filed
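Calcium flux kinetic readout in an inducible HEK293 TREx D2 line plated overnight at 30 C. After 180 s compound exposure, an EC80 dopamine challenge follows with another 180 s kinetic read to detect antagonism.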
D2 ag-2: HTS Assay for Allosteric Agonists of the Human D2 Dopamine Receptor: Primary Screen for Agonists; activation, % at 2 µM; D(2) dopamine receptor (Homo sapiens), P14416; HEK293 T-REx D2 cells, calcium flux agonist mode; hit rate 0.53% among 340,000;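 active = activation over 3 SD above normal in the single-dose calcium agonist read, cut at about 30% in these data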
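In this primary screen, compounds producing a positive calcium signal within 180 s of addition to tetracycline-induced, force-coupled HEK293 Trex D2 cells are flagged; cells are dye-loaded with a no-wash calcium kit beforehand.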
Of the large screens only hits and unclear results are named; the others gave an inactive call. Hits are enriched below; roughly 2.4% of the tested compounds scored in any of these assays.

COc1cccc(N2CCN(c3ncnc4c3cnn4-c3ccc(C)cc3C)CC2)c1	D2 ag-1 87
Cc1ccccc1OCCN1CCC(Cc2ccccc2)CC1	D2 antag 46
CC(=O)c1ccc(OCCCC(=O)Nc2cc(S(=O)(=O)N(C)C)ccc2C)cc1	none
Cc1ccccc1NC(=O)CC1SC(=Nc2ccc(O)cc2)NC1=O (configuration not stated)	none
Cc1c(C(=O)NCc2ccccc2)c(-c2ccccc2)nn1-c1ccccc1	D2 antag 35.9
COc1cccc(CNC(=O)c2ccc(Cn3c(SCc4ccccc4)nc4cccnc43)cc2)c1	none (no result: D2 PAM-2, D2 ag-1, D2 antag)
O=C1CC(C(=O)Nc2ccc(F)c(Cl)c2)N=C(N2CCCCC2)N1 (configuration not stated)	D2 antag 30
COc1ccc(/C(N)=N/OC(=O)c2ccc3c(c2)OCO3)cc1OC	D2 PAM-2 84
Cc1ccc(N(C(=O)c2sc(C)nc2C)C(C(=O)NCc2ccco2)c2ccccc2)cc1 (configuration not stated)	D2 antag 44
O=C(Nc1ccc(S(=O)(=O)Nc2nccs2)cc1)c1cccc(N2C(=O)c3ccccc3C2=O)c1	none
CCOc1ccccc1NC1(c2ccccc2)C(=O)c2ccccc2C1=O	none (no result: D2 PAM-2, D2 ag-1, D2 antag)
CCOC(=O)c1cccc(NC(=O)CNS(=O)(=O)c2cccs2)c1	D2 PAM-1 44
C=CCN(c1ccccc1)S(=O)(=O)c1cccc(C(=O)Nc2nnc(SCC)s2)c1	D2 antag 42.6
COc1cc(NC(=O)N2c3ccccc3Sc3ccccc32)c(C(=O)O)cc1OC	D2 ag-1 50
CN(C)S(=O)(=O)c1cccc(C(=O)Nc2ccccc2)c1	D2 antag 47
CCOc1cccc2sc(Nc3nc4ccc(NC(C)=O)cc4s3)nc12	D2 antag 30.8
CCOC(=O)c1cc(C)n(CC2CCC(C(=O)Nc3ccc(Cl)cc3)CC2)c1C (configuration not stated)	none (no result: D2 PAM-2, D2 ag-1, D2 antag, D2 ag-2)
CC(=O)c1c(NCc2ccccc2)nc(=O)n(-c2ccccc2)c1C	D2 antag 39.7
CCCN(CCC)CCCNC(=S)Nc1ccc2nc(N3CCCC3)cc(C)c2c1	none
COc1ccc(N2C(=O)CCC2=O)cc1	D2 antag 34
CN1CCN(C(c2ccccn2)c2cc(Cl)c3cccnc3c2O)CC1 (configuration not stated)	none
COCCNC(=O)c1c[nH]c2ccc(S(=O)(=O)N3CCOCC3)cc2c1=O	D2 antag 46.1
Cc1ccc(CCNC(=O)c2ccc(Cn3c(=O)c4cccn4c4cccnc43)cc2)cc1	none (no result: D2 PAM-2, D2 ag-1, D2 antag)
Cc1cc(NC(=O)C(C)Sc2nc(-c3cccs3)nc3ccccc23)no1 (configuration not stated)	D2 PAM-1 32
O=C(O)c1ccccc1-c1ccc(/C=C/c2cc(C(F)(F)F)[nH]c(=O)n2)o1	D2 ag-2 45.2
O=C(CSc1nccn1Cc1ccc2c(c1)OCO2)Nc1ccccc1F	none (no result: D2 PAM-2, D2 ag-1, D2 antag)
CCc1cccc(C)c1NC(=O)CSc1nc(C)c(C)o1	none
Cc1cc(/C=C2/C(=O)N(C)C(=S)N2C)ccc1N1CCCC1	D2 ag-2 32
O=C1CCN2C=Nc3cccc4ccc1c2c34	D2 ag-2 47
Brc1cccc(OCCN2CCOCC2)c1	none
CC(C)(C)c1ccc(C(=O)Nc2ccc(C(=O)OCc3cc(=O)n4ccsc4n3)cc2)cc1	none (no result: D2 PAM-2, D2 ag-1, D2 antag)
Cc1ccc(C)c(Nc2nc(-c3ccncc3)nc3ccccc23)c1	D2 antag 36 (no result: D2 ag-2)
Cc1ccc(O)c(-c2n[nH]c3c2C(c2ccc(F)cc2)N(Cc2ccco2)C3=O)c1 (configuration not stated)	none (no result: D2 PAM-2, D2 ag-1, D2 antag)
Cc1ccc(S(=O)(=O)N2[C@@H](c3ccc(Cl)cc3)C(C(=O)O)=CC[C@H]2c2ccc(C(C)C)cc2)cc1	D2 antag 38.9
O=C(c1ccccc1)c1ccc2c(c1)OCCOCCOCCOCCO2	D2 antag 50.3
Cc1c(C(=O)NCCc2ccccc2)cccc1-n1cnc2cccnc21	none (no result: D2 PAM-2, D2 ag-1, D2 antag)
CC1Oc2ccccc2N(CC(=O)NC2CC2)C1=O (configuration not stated)	D2 antag 33 (no result: D2 PAM-1)
COc1ccccc1CNS(=O)(=O)c1c(C(=O)N2CCCCC2)c(C)n(C)c1C	D2 antag 30
Cc1noc(C)c1CSc1nc2ccccc2s1	none (no result: D2 PAM-1)
O=C(c1cc(Br)ccc1OC(F)F)N1CCN2CCCC2C1 (configuration not stated)	D2 antag 33
CC(=O)c1nn(-c2ccc(OC(F)(F)F)cc2)nc1Nc1ccc(Cl)cc1	none (no result: D2 PAM-2, D2 ag-1, D2 antag)
COc1cc(N)c(Cl)cc1C(=O)OCC(=O)c1cccs1	D2 antag 33
O=C(NCC(c1ccco1)N1CCN(c2ccccc2F)CC1)C(=O)NC1CCCC1 (configuration not stated)	none
CCS(=O)(=O)N1Cc2ccccc2CC1C(=O)N(C)CC(=O)Nc1cccc(F)c1 (configuration not stated)	D2 antag 41
C=CCNC(=O)c1onc(CSc2ccccc2)c1C(=O)O	D2 antag 31.8
C/C(=N\Nc1nc(C)cc(=O)[nH]1)C1CC1	none
Cc1cccc(N2CCN(CCCNC(=O)C3CCCN(c4ncnc5c4nc4n5CCCCC4)C3)CC2C)c1 (configuration not stated)	D2 antag 56
COc1cc(C(=O)Nc2ccc(Cl)c([N+](=O)[O-])c2)cc(OC)c1OC	D2 antag 37
Cc1ccc(C(=O)NCC(C)(C)O)cc1	D2 antag 38
COc1cc(-c2nc3ccccn3c2/N=C/c2cc(OC)c(OC)c(OC)c2)ccc1O	D2 PAM-2 52 (no result: D2 PAM-1, D2 antag, D2 ag-2)
COc1ccc(-c2nnn(CC(=O)c3c[nH]c4ccccc34)n2)cc1OC	none
CCOC(=O)c1ccccc1NS(=O)(=O)c1c(-c2ccc(C)cc2)csc1C(=O)OC	none (no result: D2 PAM-2, D2 ag-1, D2 antag)
Cc1ccc(CN2CC[C@H]3C=CCc4cccc(c43)C2)cc1	D2 antag 57
O=C(Nc1ccc(F)c(Cl)c1)c1ccc2c(c1)OCO2	none
CC1(C)Nc2ccc(O)cc2-c2c1ssc2=S	D2 antag 35.8
O=C(CCCn1c(=O)[nH]c2ccccc2c1=O)NC1CCCCCC1	none
O=C(NCC(O)c1ccc([N+](=O)[O-])cc1)Nc1ccccc1 (configuration not stated)	none
CC(Oc1ccccc1)C(=O)Nc1ccc(OCc2cc(=O)n3ccsc3n2)cc1 (configuration not stated)	none (no result: D2 PAM-2, D2 ag-1, D2 antag)
